Common to all, as to conditions: mRNA level, 48 h; actives raise or lower the signal
Read-out in test [1]: Bcl-2 (BID) gene, BID (gene 637)
Briefly: LTEA_HepaRG_BID: Life Technologies and Expression Analysis (LTEA) Assay for Bcl-2 (BID) gene using HepaRG (AID 2283476). The gist of the method:
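Gene expression by qRT-PCR in HepaRG cells after 48 h exposure, duplicate wells, eight half-log concentrations topping at 100 uM in 0.5% DMSO. Normalized to ACTB, GAPDH, POLR2A; bidirectional fitting relative to DMSO.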

Read-out in a further test: Caspase-3 (Homo sapiens) (UniProt P42574)
The test is described as follows: LTEA_HepaRG_CASP3: Life Technologies and Expression Analysis (LTEA) Assay for cysteine-aspartic acid protease (CASP3) using HepaRG (AID 2283477). The method in brief:
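In HepaRG liver cells dosed for 48 h at up to 100 uM (eight-point, duplicate), CASP3 expression changes are scored by qRT-PCR. Activity is fitted in both directions with 0.5% DMSO as baseline.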

Read-out in test [2]: Cytochrome P450 (CYP24A1), CYP24A1 (gene 1591)
Briefly: LTEA_HepaRG_CYP24A1: Life Technologies and Expression Analysis (LTEA) Assay for Cytochrome P450 (CYP24A1) using HepaRG (AID 2283478). The method in brief: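 Human liver HepaRG cultures receive each chemical for 48 h across an eight-point half-log series topping at 100 uM in 0.5% DMSO. Induction or suppression of CYP24A1 mRNA is scored relative to vehicle after housekeeping-gene normalization.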

Read-out in test [3]: Cytochrome P450 (CYP1A2), CYP1A2 (gene 1544)
Briefly: LTEA_HepaRG_CYP1A2: Life Technologies and Expression Analysis (LTEA) Assay for Cytochrome P450 (CYP1A2) using HepaRG (AID 2283479). The gist of the method:
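Assesses CYP1A2 mRNA in human HepaRG liver cells after 48 h chemical exposure at up to 100 uM. Values come from qRT-PCR with bidirectional curve fitting relative to DMSO.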

Read-out in test [4]: cysteine-aspartic acid protease (CASP8), CASP8 (gene 841)
Briefly: LTEA_HepaRG_CASP8: Life Technologies and Expression Analysis (LTEA) Assay for cysteine-aspartic acid protease (CASP8) using HepaRG (AID 2283480). The method in brief: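 Differentiated HepaRG cells in serum-free induction medium, 48 h exposure, eight-point half-log series from 100 uM in 0.5% DMSO, duplicates. CASP8 mRNA by qRT-PCR, normalized to ACTB, GAPDH, POLR2A; bidirectional fit versus DMSO.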

Read-out in test [5]: Cytochrome P450 (CYP2B6), CYP2B6 (gene 1555)
The test is described as follows: LTEA_HepaRG_CYP2B6: Life Technologies and Expression Analysis (LTEA) Assay for Cytochrome P450 (CYP2B6) using HepaRG (AID 2283481). The method in brief: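 Using 48 h treatment of HepaRG cells in serum-free induction medium, concentrations spanned half-log steps from 100 uM in 0.5% DMSO vehicle. CYP2B6 mRNA induction or loss is scored by qRT-PCR against DMSO.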

Read-out in test [6]: Cytochrome P450 2C19 (Homo sapiens) (UniProt P33261)
Briefly: LTEA_HepaRG_CYP2C19: Life Technologies and Expression Analysis (LTEA) Assay for CYP2C19 using HepaRG (AID 2283482). The method in brief: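 Human HepaRG liver cells received test chemicals for 48 h (highest 100 uM, half-log dilutions in 0.5% DMSO). CYP2C19 mRNA induction or loss is read by multiplexed qRT-PCR and fitted in both directions versus vehicle.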

Read-out in a further test: CYP2C8 (gene 1558)
Briefly: LTEA_HepaRG_CYP2C8: Life Technologies and Expression Analysis (LTEA) Assay for CYP2C8 using HepaRG (AID 2283483). The method in brief: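 Differentiated HepaRG cells in serum-free induction medium exposed 48 h in duplicate to 8 half-log concentrations from 100 uM in 0.5% DMSO. CYP2C8 mRNA by qRT-PCR normalized to ACTB, GAPDH, POLR2A; bidirectional fit versus DMSO.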

Read-out in the next test: CYP2E1 (gene 1571)
Briefly: LTEA_HepaRG_CYP2E1: Life Technologies and Expression Analysis (LTEA) Assay for CYP2E1 using HepaRG (AID 2283485). The gist of the method: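 HepaRG cells, plated 48 h, then exposed 48 h in serum-free induction medium to eight half-log concentrations from 100 uM in 0.5% DMSO, duplicate. CYP2E1 mRNA by qRT-PCR, normalized to ACTB/GAPDH/POLR2A; bidirectional fit versus DMSO.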

Read-out in the next test: CYP4A11 (gene 1579)
Briefly: LTEA_HepaRG_CYP4A11: Life Technologies and Expression Analysis (LTEA) Assay for CYP4A11 using HepaRG (AID 2283486). The gist of the method:
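Readout is CYP4A11 mRNA induction or suppression (qRT-PCR, ACTB/GAPDH/POLR2A normalization) in human HepaRG cells after 48 h chemical treatment, concentrations to 100 uM in 0.5% DMSO, fitted bidirectionally against vehicle.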

Read-out in test [7]: Cytochrome P450 3A4 (Homo sapiens) (UniProt P08684)
The test is described as follows: LTEA_HepaRG_CYP3A4: Life Technologies and Expression Analysis (LTEA) Assay for CYP3A4 using HepaRG (AID 2283487). The gist of the method: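 Differentiated HepaRG cells in serum-free induction medium exposed in duplicate for 48 h to 8 half-log concentrations up to 100 uM in 0.5% DMSO. CYP3A4 mRNA measured by qRT-PCR normalized to ACTB, GAPDH and POLR2A; bidirectional fit versus DMSO.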

Read-out in test [8]: DNA damage-inducible transcript 3 (DDIT3), DDIT3 (gene 1649)
Briefly: LTEA_HepaRG_DDIT3: Life Technologies and Expression Analysis (LTEA) Assay for DNA damage-inducible transcript 3 (DDIT3) using HepaRG (AID 2283488). The gist of the method:
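HepaRG cells, 48 h after plating, exposed 48 h in serum-free induction medium to 8 half-log concentrations up to 100 uM in 0.5% DMSO, in duplicate. DDIT3 mRNA measured by TaqMan qRT-PCR, normalized to ACTB, GAPDH and POLR2A. Fitted bidirectionally against DMSO.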

Read-out in test [9]: Pro-epidermal growth factor (Homo sapiens) (UniProt P01133)
The test is described as follows: LTEA_HepaRG_EGF: Life Technologies and Expression Analysis (LTEA) Assay for Epidermal growth factor (EGF) using HepaRG (AID 2283489). The method in brief:
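EGF expression changes in human HepaRG cells are scored by bidirectional fitting relative to 0.5% DMSO controls. Chemicals are tested at eight half-log concentrations up to 100 uM for 48 h in serum-free induction medium.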

Read-out in test [10]: Early growth response protein 1 (EGR1) transcription factor, EGR1 (gene 1958)
The test is described as follows: LTEA_HepaRG_EGR1: Life Technologies and Expression Analysis (LTEA) Assay for Early growth response protein 1 (EGR1) transcription factor using HepaRG (AID 2283490). The gist of the method: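 Differentiated HepaRG cells in serum-free induction medium exposed 48 hours, duplicate, to 8 half-log concentrations up to 100 uM in 0.5% DMSO. EGR1 mRNA measured by TaqMan qRT-PCR, normalized to ACTB, GAPDH, POLR2A; bidirectional fit versus DMSO.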

Read-out in test [11]: Ezrin (EZR), EZR (gene 7430)
Briefly: LTEA_HepaRG_EZR: Life Technologies and Expression Analysis (LTEA) Assay for Ezrin (EZR) using HepaRG (AID 2283491). The gist of the method: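 Differentiated human HepaRG cells, 48 h after plating, were exposed in serum-free induction medium for 48 hours to eight half-log concentrations up to 100 uM in 0.5% DMSO. EZR mRNA was measured by TaqMan qRT-PCR, normalized to ACTB, GAPDH and POLR2A, and fitted bidirectionally against DMSO.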

Read-out in test [12]: Cytochrome P450 3A7 (Homo sapiens) (UniProt P24462)
Briefly: LTEA_HepaRG_CYP3A7: Life Technologies and Expression Analysis (LTEA) Assay for CYP3A7 using HepaRG (AID 2283492). The gist of the method:
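Cells were thawed, plated, cultured 48 h, then treated for a further 48 h with chemicals (eight-point half-log series from 100 uM, 0.5% DMSO). RNA was isolated and CYP3A7 expression quantified by qRT-PCR normalised to ACTB, GAPDH and POLR2A.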

Read-out in a further test: CYP3A5 (gene 1577)
Briefly: LTEA_HepaRG_CYP3A5: Life Technologies and Expression Analysis (LTEA) Assay for CYP3A5 using HepaRG (AID 2283493). The gist of the method:
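HepaRG cells, plated 48 h then in serum-free induction medium, dosed in duplicate for 48 h with eight half-log concentrations up to 100 uM in 0.5% DMSO. Gene mRNA by Fluidigm TaqMan qRT-PCR, normalized to ACTB, GAPDH, POLR2A.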

Read-out in test [13]: Cytochrome P450 4A22 (Homo sapiens) (UniProt Q5TCH4)
The test is described as follows: LTEA_HepaRG_CYP4A22: Life Technologies and Expression Analysis (LTEA) Assay for Cytochrome P450 4A22 (CYP4A22) using HepaRG (AID 2283495). The method in brief: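 Cryopreserved HepaRG cells, plated and cultured 48 h, then switched to serum-free induction medium and treated 48 h (duplicates, up to 100 uM, half-log steps, 0.5% DMSO). Expression change of CYP4A22 was fitted bidirectionally against vehicle.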

We go through three compounds from PubChem BioAssay (EPA / NIEHS).

By AC50 is commonly meant the midpoint of the concentration-response curve, whichever way the signal moves.

Activity calls are given as the source filed them. How the source made its calls: active means hit-call score of the fitted dose curve at least 0.9, where 1 is the maximum; inactive means score below 0.9.

Chain of Cytochrome P450 2C19 (Homo sapiens) (P33261 whole entry, looked up): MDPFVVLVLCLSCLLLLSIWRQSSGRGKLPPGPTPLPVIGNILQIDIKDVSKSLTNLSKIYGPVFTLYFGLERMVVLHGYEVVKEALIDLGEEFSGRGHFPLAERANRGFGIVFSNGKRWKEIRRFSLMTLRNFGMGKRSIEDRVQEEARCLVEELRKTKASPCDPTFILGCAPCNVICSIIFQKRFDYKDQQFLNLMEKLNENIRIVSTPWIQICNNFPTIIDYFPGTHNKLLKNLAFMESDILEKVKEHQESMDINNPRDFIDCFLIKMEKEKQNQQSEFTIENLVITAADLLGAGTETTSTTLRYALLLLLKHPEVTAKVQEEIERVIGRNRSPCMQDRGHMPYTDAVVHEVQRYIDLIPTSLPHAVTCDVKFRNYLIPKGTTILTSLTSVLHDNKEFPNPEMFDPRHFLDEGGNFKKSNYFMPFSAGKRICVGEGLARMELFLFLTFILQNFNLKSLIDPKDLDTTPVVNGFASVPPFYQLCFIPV
Chain of Caspase-3 (Homo sapiens) (P42574 whole entry, looked up): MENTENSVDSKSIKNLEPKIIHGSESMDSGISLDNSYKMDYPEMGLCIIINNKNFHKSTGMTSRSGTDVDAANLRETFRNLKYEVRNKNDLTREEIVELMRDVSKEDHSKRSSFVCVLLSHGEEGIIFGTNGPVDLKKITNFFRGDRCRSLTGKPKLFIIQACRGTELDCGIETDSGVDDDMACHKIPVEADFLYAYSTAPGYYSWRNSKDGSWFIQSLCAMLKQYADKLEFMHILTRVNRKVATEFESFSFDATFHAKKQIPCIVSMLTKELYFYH
Chain of Cytochrome P450 3A7 (Homo sapiens) (P24462 whole entry, looked up): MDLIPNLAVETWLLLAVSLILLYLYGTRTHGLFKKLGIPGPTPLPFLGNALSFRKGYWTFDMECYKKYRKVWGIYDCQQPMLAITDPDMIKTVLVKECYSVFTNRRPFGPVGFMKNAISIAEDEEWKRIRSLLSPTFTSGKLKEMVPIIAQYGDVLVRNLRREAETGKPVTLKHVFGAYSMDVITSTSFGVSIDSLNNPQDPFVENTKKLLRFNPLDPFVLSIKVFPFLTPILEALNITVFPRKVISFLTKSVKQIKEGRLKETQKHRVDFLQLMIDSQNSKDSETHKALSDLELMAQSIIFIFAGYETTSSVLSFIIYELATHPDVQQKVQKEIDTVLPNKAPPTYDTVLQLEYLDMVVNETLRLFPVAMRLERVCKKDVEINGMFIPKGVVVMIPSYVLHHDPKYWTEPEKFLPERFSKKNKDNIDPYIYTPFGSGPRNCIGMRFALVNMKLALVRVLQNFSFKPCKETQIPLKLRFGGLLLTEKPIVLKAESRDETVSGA
Chain of Cytochrome P450 3A4 (Homo sapiens) (P08684 whole entry, looked up): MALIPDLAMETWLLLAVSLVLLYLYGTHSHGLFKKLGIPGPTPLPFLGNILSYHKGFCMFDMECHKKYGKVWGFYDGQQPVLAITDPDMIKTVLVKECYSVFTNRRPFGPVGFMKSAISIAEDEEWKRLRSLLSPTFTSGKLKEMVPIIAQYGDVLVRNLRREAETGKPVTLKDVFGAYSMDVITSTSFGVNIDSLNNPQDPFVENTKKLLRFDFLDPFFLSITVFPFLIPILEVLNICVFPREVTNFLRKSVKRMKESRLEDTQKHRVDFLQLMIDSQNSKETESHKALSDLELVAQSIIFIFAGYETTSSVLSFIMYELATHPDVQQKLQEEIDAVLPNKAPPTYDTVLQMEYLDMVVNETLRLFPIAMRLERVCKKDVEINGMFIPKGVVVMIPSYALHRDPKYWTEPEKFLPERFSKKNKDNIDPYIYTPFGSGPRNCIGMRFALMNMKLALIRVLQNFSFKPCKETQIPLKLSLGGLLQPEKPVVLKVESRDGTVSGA

Regarding `CC[C@H](C)[C@H]1O[C@]2(C=C[C@@H]1C)C[C@@H]1C[C@@H](C/C=C(\C)[C@@H](O[C@H]3C[C@H](OC)[C@@H](O[C@H]4C[C@H](OC)[C@@H](NC)[C@H](C)O4)[C@H](C)O3)[C@@H](C)/C=C/C=C3\CO[C@@H]4[C@H](O)C(C)=C[C@@H](C(=O)O1)[C@]34O)O2`, the AC50 is 25 µM (active) in test [1]; 11.6 µM (active) in [5]; 12.6 µM (active) in [6]; 5.32 µM (active) in the test with CYP2E1 (gene 1571); 11.7 µM (active) in the test with CYP4A11 (gene 1579); 23.1 µM (active) in test [7]. In addition, the AC50 in test [8] is 13.1 µM (active); in test [9], 81.5 µM (active); in test [10] it was 29 µM (active); in test [11] it was 79.5 µM (active); in [12], 19.9 µM (active); with CYP3A5 (gene 1577), 22.7 µM (active). Also, the AC50 in test [13] was 7.23 µM (active). Further, the result (with Caspase-3 (Homo sapiens); in test [2]; in [3]; in test [4]; with CYP2C8 (gene 1558)) was inactive.
For the compound `CC(Oc1cccc(Cl)c1)C(=O)O` (stereo not drawn), the outcome (in [1]; with Caspase-3 (Homo sapiens); in test [2]; in test [3]; in test [4]; in the test with CYP4A11 (gene 1579)) was inactive. Further, the result (in test [8]; in test [9]; in [10]; in test [11]; with CYP3A5 (gene 1577); in test [13]) was inactive. Besides, the AC50 in [5] is 2.24 µM (active); in [6] it was 7.31 µM (active); with CYP2C8 (gene 1558), 14.4 µM (active); in the test with CYP2E1 (gene 1571) it was 4.01 µM (active); in [7], 10 µM (active); in [12], 14.2 µM (active).
Consider `CCOP(=O)(NC(C)C)Oc1ccc(SC)c(C)c1` (stereo not drawn), for which the compound was called inactive (in test [1]; with Caspase-3 (Homo sapiens); in [2]; in test [3]; in test [4]; with CYP2C8 (gene 1558)). Further, the call (in [8]; in [9]; in [10]; in test [11]; in test [12]; with CYP3A5 (gene 1577)) was inactive. Also, the AC50 is 22.5 µM (active) in test [5]; 50 µM (active) in test [6]; 34.3 µM (active) with CYP2E1 (gene 1571); 22.4 µM (active) with CYP4A11 (gene 1579); 19.5 µM (active) in test [13].
